Experimental findings from PubChem BioAssay AID624255 (Broad Institute, 2012) are described below.

Several values for one entry are separate records, joined by “and”; a condition that tells them apart may be missing. Equal values may be shown once. Screen size: about 77,000 compounds; about 4,600 (6%) were called active. Roughly 1% stayed inconclusive and do not appear here. The entries come from a sample that favours actives as a whole. A number with no mark means an inactive call.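 Rule for the calls: active = mean inhibition above about 93%, with at least 55% of replicates each passing it (limit read from the data, passing the limit was not always enough); inconclusive = only one of those two conditions holds; inactive = neither condition holds.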

The test is described as follows: growth inhibition of T. cruzi in host fibroblasts – cell-based, beta-gal Tulahuen parasites, NIH3T3 host, luminescence, primary screen (AID 624255). The following applies: T. cruzi beta-gal in NIH3T3, GalScreen luminescence, 90 h; at 8.34 µM; stronger effect = higher value.
As a reminder, the inhibition is the relative decrease from the control value, in per cent. `COc1cccc(S(=O)(=O)N[C@H]2CC[C@H](CCN)O[C@H]2CO)c1`: the inhibition was -31.7%. For `COCC(=O)N1CCCCN2[C@H](CO)[C@H](c3ccc(-c4ccc(OC)cc4)cc3)[C@H]2C1`, the inhibition was 46.5%.

Turning to `COc1ccc(S(=O)(=O)Nc2ccc3c(c2)C(=O)N([C@H](C)CO)C[C@H](C)[C@H](CN(C)Cc2ccc(C(F)(F)F)cc2)O3)cc1`, the inhibition is 100% (active).

Consider `O=C(NC1CCCCC1)[C@@H]1[C@@H](CO)[C@@H]2Cn3c(cccc3=O)[C@@H]2N1C(=O)CC1CC1`, for which the inhibition is -9.4%. To `C[C@@H]1CCCCO[C@H](CN(C)C(=O)Nc2ccc(C(F)(F)F)cc2)[C@@H](C)CN([C@@H](C)CO)C(=O)c2cc(NC(=O)Nc3cccc4ccccc34)ccc2O1` belongs 87.4%. For the compound `Cc1ccc(S(=O)(=O)N2C[C@H](O)COC[C@@H]3O[C@@H](CC(=O)NCC4CCCCC4)CC[C@H]32)cc1`, the inhibition was 5.15%.

`C[C@@H]1CN([C@@H](C)CO)C(=O)c2cc(NC(=O)Nc3ccc4c(c3)OCO4)ccc2O[C@@H](C)CCCCO[C@@H]1CN(C)C(=O)Nc1ccc2c(c1)OCO2`: the inhibition is -7.76%. The figure for `Cc1ccc(S(=O)(=O)Nc2ccc3c(c2)C(=O)N(C)[C@H]2CC[C@H](CC(=O)O)O[C@H]2CO3)cc1` is 22.9%.

On to `CC(C)NC(=O)Nc1ccc2c(c1)C(=O)N(C)[C@@H]1CC[C@H](CC(=O)NCC3CCCCC3)O[C@@H]1CO2`, for which the inhibition is -5.5%.

For `CC(=O)N1[C@H](CN(CC2CCC2)C(=O)CN(C)C)[C@@H](c2ccccc2)[C@@H]1CO`, the inhibition is 54.9%. The figure for `COc1ccc(-c2ccc([C@@H]3[C@@H](CO)N4CCCCN(C(=O)NC(C)C)C[C@H]34)cc2)cc1` is 73.2%.

For `C[C@@H](O)C#Cc1ccc([C@@H]2[C@H]3CN(S(=O)(=O)c4ccccc4)CCCCN3[C@H]2CO)cc1`, the inhibition was 26.7%. Regarding `CC(C)C#Cc1ccc([C@H]2[C@H](CO)N3CCCCN(C(=O)NC(C)C)C[C@@H]23)cc1`, the inhibition was 104% (active). To `C[C@@H]1CN([C@H](C)CO)C(=O)Cc2cc(NC(=O)CCN3CCOCC3)ccc2O[C@H]1CN(C)CC1CC1` belongs 37.8%; to `COc1ccc(C#Cc2cnc3c(c2)C(=O)N([C@H](C)CO)C[C@H](C)[C@H](CN(C)S(=O)(=O)c2ccc(F)cc2)O3)cc1OC`, 104%. To `O=C(Nc1cc(Cl)cc(Cl)c1)N[C@@H]1CC[C@H](CCNS(=O)(=O)c2cccc(F)c2)O[C@H]1CO` belongs 17.2%; to `COc1cccc(S(=O)(=O)N2C[C@@H](O)COC[C@H]3O[C@H](CC(=O)N4CCCCC4)CC[C@@H]32)c1`, 25.3%; to `CCC(=O)N1C[C@H](C)[C@@H](OC)CN(C)C(=O)c2cc(NC(=O)c3cnccn3)ccc2OC[C@@H]1C`, 11%. For `CO[C@H]1CN(C)C(=O)c2ccc(NC(=O)C3CC3)cc2OC[C@H](C)N(CCc2ccccc2)C[C@H]1C`, the inhibition is 36.1%. The figure for `CCCNC(=O)C[C@@H]1CC[C@@H]2[C@H](COc3ccc(NC(=O)c4cc(F)cc(F)c4)cc3C(=O)N2C)O1` is -19.9%; for `C[C@@H]1CN([C@H](C)CO)C(=O)c2cc(NS(=O)(=O)c3ccccc3)ccc2O[C@@H](C)CCCCO[C@@H]1CN(C)C(=O)CCC(F)(F)F` it is -2.2%; for `COCC(=O)N1[C@H](CNC(=O)c2ccccn2)[C@H](c2ccccc2)[C@@H]1CO` it is 26.4%. For the compound `COc1ccc(-c2cnc3c(c2)C(=O)N([C@H](C)CO)C[C@@H](C)[C@H](CN(C)Cc2ccccc2)O3)cc1`, the inhibition was 19.2% and 75.6%. To `COc1cccc(C#Cc2cnc3c(c2)C(=O)N([C@@H](C)CO)C[C@H](C)[C@@H](CN(C)C(=O)C2CCC2)O3)c1` belongs 84.3%. The figure for `CCCC#Cc1ccc2c(c1)O[C@@H](CN(C)C(=O)c1ccccc1F)[C@H](C)CN([C@H](C)CO)S2(=O)=O` is 97.6% (active); for `C[C@H](O)C#Cc1ccc2c(c1)O[C@H](CN(C)Cc1cccnc1)[C@@H](C)CN([C@H](C)CO)S2(=O)=O` it is 34.8%. The figure for `C/C=C/c1ccc([C@H]2[C@@H](CNC(C)C)N(c3nc(CC)cs3)[C@H]2CO)cc1` is 100% (active); for `C/C=C/c1ccc([C@H]2[C@@H](CO)N(C(C)=O)[C@H]2CNC(=O)c2ccncc2)cc1` it is 72.7%; for `CN(C)C(=O)C[C@@H]1C[C@@H]2c3cc(NC(=O)c4ccc5c(c4)OCO5)ccc3O[C@@H]2[C@H](CO)O1` it is -59.5%. For the compound `Cc1ccc(S(=O)(=O)N(C)C[C@@H]2OCCCC[C@@H](C)Oc3ccc(NS(=O)(=O)c4ccccc4)cc3C(=O)N([C@H](C)CO)C[C@@H]2C)cc1`, the inhibition is 55%. The figure for `C/C=C/c1ccc([C@@H]2[C@H](CO)N(C(C)=O)[C@H]2CN(CC)C(=O)CN(C)C)cc1` is 81.2%. `C[C@H]1CN([C@@H](C)CO)C(=O)c2cc(C#Cc3ccccc3F)cnc2O[C@H]1CN(C)C`: the inhibition was 87.2%. In the case of `C[C@@H]1CN([C@@H](C)CO)C(=O)c2cc(C#CC3CCCCC3)cnc2O[C@H]1CN(C)S(=O)(=O)c1ccccc1`, the inhibition was 104% (active).

`COc1cccc(S(=O)(=O)N(C)C[C@@H]2Oc3cc(C#CCN(C)C)ccc3S(=O)(=O)N([C@@H](C)CO)C[C@@H]2C)c1`: the inhibition was 91.4%.

As for `CC(C)C#Cc1ccc([C@@H]2[C@H]3CN(C(=O)NC(C)C)CCCCN3[C@H]2CO)cc1`, the inhibition was 43.5%. Turning to `O=C(C[C@@H]1CC[C@H]2[C@@H](COC[C@@H](O)CN2C(=O)c2ccc3c(c2)OCO3)O1)NC1Cc2ccccc2C1`, the inhibition was -11.4%.

For `COc1ccc(S(=O)(=O)Nc2ccc3c(c2)C(=O)N([C@H](C)CO)C[C@@H](C)[C@@H](CN(C)CC2CCCCC2)OCCCC[C@@H](C)O3)cc1`, the inhibition is 110% (active). To `CCC(=O)Nc1ccc2c(c1)C(=O)N(C)[C@@H]1CC[C@@H](CC(=O)NCc3ccccc3Cl)O[C@H]1CO2` belongs 5.11%; to `COCC#Cc1ccc2c(c1)O[C@H](CN(C)C(=O)CC1CC1)[C@@H](C)CN([C@@H](C)CO)S2(=O)=O`, 72.2%; to `N#C[C@@H]1[C@@H](c2ccc(C3=CCCC3)cc2)[C@@H](CO)N1C(=O)C1CCCC1`, 34.1%. The figure for `CNC(=O)C[C@H]1CC[C@@H]2[C@@H](COc3ccc(NC(=O)c4ccc(F)c(F)c4)cc3C(=O)N2C)O1` is -6.57%; for `O=C(c1ccccc1)N1CC[C@H]2[C@H](CO)Nc3ccc(-c4ccc(F)cc4)cc3[C@H]21` it is 59.1%; for `CC(C)NC(=O)Nc1ccc2c(c1)C(=O)N([C@@H](C)CO)C[C@@H](C)[C@@H](CN(C)S(=O)(=O)c1ccc(F)cc1)OCCCC[C@H](C)O2` it is -55.2%. Consider `C[C@@H]1CCCCO[C@H](CN(C)C(=O)Nc2cccc3ccccc23)[C@H](C)CN([C@H](C)CO)C(=O)c2cc(NS(=O)(=O)c3cccs3)ccc2O1`, for which the inhibition was 115% (active). The figure for `C[C@@H](NC(=O)C[C@H]1C[C@H]2c3cc(NC(=O)C4CCOCC4)ccc3O[C@H]2[C@@H](CO)O1)c1ccccc1` is -16.2%. To `O=C(C[C@@H]1C[C@H]2c3cc(NC(=O)C4CCC4)ccc3O[C@H]2[C@@H](CO)O1)NCc1ccc2c(c1)OCO2` belongs 106% (active). The figure for `O=C(c1cccnc1)N1CC[C@@H]2[C@@H](CO)Nc3ccc(-c4ccccc4)cc3[C@@H]21` is 77.8%; for `COc1ccc(S(=O)(=O)N2CC[C@H]3[C@@H](CO)N(C)c4ccc(C#Cc5ccccc5OC)cc4[C@H]32)cc1` it is 52%; for `C[C@@H](NC(=O)[C@H]1[C@H](CO)[C@H]2Cn3c(cccc3=O)[C@H]2N1C(=O)C1CC1)c1ccccc1` it is -11.1%. For `CN(C)CC#Cc1ccc([C@H]2[C@H](CO)N3CCCCN(CC4CC4)C[C@@H]23)cc1`, the inhibition was -75.2%. On to `COc1cccc(CNC(=O)C[C@H]2CC[C@@H](NC(C)=O)[C@@H](CO)O2)c1`, for which the inhibition is -45.2%.

For the compound `COc1ccc(NC(=O)Nc2ccc3c(c2)C(=O)N([C@H](C)CO)C[C@H](C)[C@H](CN(C)Cc2ccncc2)OCCCC[C@H](C)O3)cc1`, the inhibition is 97.9%.

Regarding `C[C@@H]1CN([C@H](C)CO)C(=O)Cc2cc(NC(=O)Cc3ccccc3)ccc2O[C@H]1CN(C)Cc1ccc(Oc2ccccc2)cc1`, the inhibition was 99.8% (active). To `O=C(C1CC1)N1CCCCN2[C@H](C1)[C@@H](c1ccc(-c3cccc(F)c3)cc1)[C@@H]2CO` belongs 32.6%; to `Cc1ccccc1-c1ccc2c(c1)O[C@H](CN(C)C)[C@@H](C)CN([C@H](C)CO)S2(=O)=O`, 30%.

Turning to `CC(C)C#Cc1ccc([C@H]2[C@H](CO)N3CCCCN(C(=O)c4ccc(F)cc4)C[C@@H]23)cc1`, the inhibition was 80.8%. The figure for `CN(C)C(=O)c1ccc(-c2ccc([C@H]3[C@H](CO)N4CCCCN(S(C)(=O)=O)C[C@@H]34)cc2)cc1` is 83.3%; for `CO[C@@H]1CN(C)C(=O)c2ccc(NC(=O)Nc3c(C)noc3C)cc2OC[C@H](C)N(CC2CC2)C[C@H]1C` it is 91.1%; for `COc1ccc(NC(=O)Nc2ccc3c(c2)C(=O)N([C@H](C)CO)C[C@H](C)[C@H](CN(C)S(=O)(=O)c2ccc(Cl)cc2)OCCCC[C@H](C)O3)cc1` it is 115% (active). As to `O=C(C[C@@H]1CC[C@@H](NC(=O)Nc2ccc(F)cc2)[C@H](CO)O1)NCCN1CCCC1`, the inhibition was 30.1%. To `CCNC(=O)C[C@@H]1CC[C@@H]2[C@@H](COc3ccc(NC(=O)Nc4ccccc4F)cc3C(=O)N2C)O1` belongs 19.6%; to `N#C[C@H]1[C@@H](c2ccc(C3=CCCCC3)cc2)[C@@H](CO)N1C(=O)NC1CCCCC1`, 101% (active); to `COc1ccc(S(=O)(=O)Nc2ccc3c(c2)C(=O)N([C@H](C)CO)C[C@H](C)[C@@H](CN(C)S(C)(=O)=O)OCCCC[C@@H](C)O3)cc1`, 50.1%. To `C/C=C/c1ccc([C@H]2[C@@H](CO)N[C@@H]2CN(CC)C(=O)CN2CCOCC2)cc1` belongs -25.4%.

For the compound `C[C@H]1CN([C@@H](C)CO)C(=O)Cc2cc(NC(=O)Cc3cn(C)c4ccccc34)ccc2O[C@H]1CN(C)Cc1ccccc1`, the inhibition is 83.1%. With `O=C(c1ccncc1)N1CCCCN2[C@H](CO)[C@H](c3ccc(-c4ccccc4)cc3)[C@H]2C1`, the inhibition was 103% (active). To `Cc1ccc(S(=O)(=O)N[C@H]2CC[C@@H](CC(=O)NCCCN(C)C)O[C@H]2CO)cc1` belongs -52%.
